The record followed here is PubChem BioAssay (NCATS).

A short description of assay [1]: Quantitative High-Throughput drug screen in 47 multiple myeloma cell lines against the NCATS MIPE library collection: KMM1_JCRB cell viability assay (AID 1918960). Also: nearly all actives have a fitted effect of over 30% in size. Also: potency is read from the fitted curve at half-maximal effect.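 As to viability (% of DMSO): 100% = DMSO-treated cells and 0% = medium-only wells.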 The method, boiled down:
(§1)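 Luminescence from CellTiter-Glo, taken after 5 min at room temperature, reports cellular ATP as viability. Cells (500 per well) had been treated 48 h at 37 °C with MIPE 4.0 compounds, scaled between DMSO and medium-only controls.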

The nature of assay [2]: Quantitative High-Throughput drug screen in 47 multiple myeloma cell lines against the NCATS MIPE library collection: EJM_DSMZ cell viability assay (AID 1918926; also: nearly all actives have a fitted effect of over 30% in size; also: potency is read from the fitted curve at half-maximal effect). The procedure, abridged: (§2)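 Viability readout: CellTiter-Glo luminescence following 5 min room-temperature incubation with reagent. Prior exposure: 48 h, 37C, humidified 5% CO2, 500 cells per well.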
Assay [3] in a line: Quantitative High-Throughput drug screen in 47 multiple myeloma cell lines against the NCATS MIPE library collection: ARP1_JJKsccF8 cell viability assay (AID 1918928; also: nearly all actives have a fitted effect of over 40% in size; also: potency is read from the fitted curve at half-maximal effect). The procedure, abridged:
as §1

Assay [4] is described as follows: Quantitative High-Throughput drug screen in 47 multiple myeloma cell lines against the NCATS MIPE library collection: Karpas620_DSMZ cell viability assay (AID 1918959). Also: nearly all actives have a fitted effect of over 30% in size. Also: potency is read from the fitted curve at half-maximal effect. The method, boiled down:
(§3)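 Luminescent ATP measurement with CellTiter-Glo gives viability, scaled between DMSO-only wells (100%) and media-only wells (0%). Cells, 500 per well, faced library compounds for 48 hours at 37C.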

Assay [5] can be described thus: Quantitative High-Throughput drug screen in 47 multiple myeloma cell lines against the NCATS MIPE library collection: Karpas417_ECACC cell viability assay (AID 1918961). Also: potency is read from the fitted curve at half-maximal effect. To be noted: Karpas417 myeloma viability, CellTiter-Glo ATP luminescence, 48 h; viability (% of DMSO): at 45.8 µM (top of the series). The procedure, abridged:
(§4)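 Steps: seed 500 cells per well; pin-transfer MIPE 4.0 library; incubate 48 h at 37C, 5% CO2, humidified; add CellTiter-Glo, 5 min room temperature; read luminescence.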
In general terms: In ATP-based viability assays light output follows the ATP content of the culture.

Assay [6] is described as follows: Quantitative High-Throughput drug screen in 47 multiple myeloma cell lines against the NCATS MIPE library collection: KHM11_PLB cell viability assay (AID 1918962). Also: nearly all actives have a fitted effect of over 35% in size. The method, boiled down:
as §3

Assay [7] can be described thus: Quantitative High-Throughput drug screen in 47 multiple myeloma cell lines against the NCATS MIPE library collection: JIM3_ECACC cell viability assay (AID 1918963; also: nearly all actives have a fitted effect of over 35% in size; also: potency is read from the fitted curve at half-maximal effect). The procedure, abridged:
as §3

Assay [8] can be described thus: Quantitative High-Throughput drug screen in 47 multiple myeloma cell lines against the NCATS MIPE library collection: JJN3_DSMZ cell viability assay (AID 1918966; also: nearly all actives have a fitted effect of over 50% in size; also: potency is read from the fitted curve at half-maximal effect). The procedure, abridged: as §2
A short description of assay [9]: Quantitative High-Throughput drug screen in 47 multiple myeloma cell lines against the NCATS MIPE library collection: H1112_PLB cell viability assay (AID 1918967; also: nearly all actives have a fitted effect of over 30% in size; also: potency is read from the fitted curve at half-maximal effect). The procedure, abridged:
as §2

Assay [10] in a line: Quantitative High-Throughput drug screen in 47 multiple myeloma cell lines against the NCATS MIPE library collection: KMS27_JCRB cell viability assay (AID 1918970). Also: nearly all actives have a fitted effect of over 30% in size. Also: potency is read from the fitted curve at half-maximal effect. The method, boiled down:
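Each line is seeded at 500 cells per well and treated with library compounds for 48 hours under 37 °C, 5% CO2. CellTiter-Glo is then added for 5 min at room temperature before median relative luminescence is recorded.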

Assay [11] can be described thus: Quantitative High-Throughput drug screen in 47 multiple myeloma cell lines against the NCATS MIPE library collection: AMO1_DSMZ cell viability assay (AID 1918927; also: nearly all actives have a fitted effect of over 30% in size; also: potency is read from the fitted curve at half-maximal effect). The method, boiled down:
as §2

The nature of assay [12]: Quantitative High-Throughput drug screen in 47 multiple myeloma cell lines against the NCATS MIPE library collection: ARD_JJKsccE7 cell viability assay (AID 1918929; also: potency is read from the fitted curve at half-maximal effect). The procedure, abridged:
as §2

Assay [13] can be described thus: Quantitative High-Throughput drug screen in 47 multiple myeloma cell lines against the NCATS MIPE library collection: JIM1_ECACC cell viability assay (AID 1918964; also: potency is read from the fitted curve at half-maximal effect). The procedure, abridged: as §2
Assay [14] in a line: Quantitative High-Throughput drug screen in 47 multiple myeloma cell lines against the NCATS MIPE library collection: INA6_PLB cell viability assay (AID 1918965; also: nearly all actives have a fitted effect of over 55% in size; also: potency is read from the fitted curve at half-maximal effect). The procedure, abridged: as §4
Assay [15] in a line: Quantitative High-Throughput drug screen in 47 multiple myeloma cell lines against the NCATS MIPE library collection: Karpas25_ECACC cell viability assay (AID 1918968; also: nearly all actives have a fitted effect of over 35% in size; also: potency is read from the fitted curve at half-maximal effect). The procedure, abridged:
as §2

Results filed as inconclusive are left out. Activity calls are given as the source filed them. Calls follow the shape of the dose curve; as a rule, active = well fitted curve in the direction sought with a large enough effect; inconclusive = small, poorly fitted or top-dose-only effect, or another doubt; inactive = no such curve, though single readings can be large; an effect the other way counts as inactive or inconclusive.

Regarding `CC=CCC(C)C(O)C1C(=O)NC(CC)C(=O)N(C)CC(=O)N(C)C(CC(C)C)C(=O)NC(C(C)C)C(=O)N(C)C(CC(C)C)C(=O)NC(C)C(=O)NC(C)C(=O)N(C)C(CC(C)C)C(=O)N(C)C(CC(C)C)C(=O)N(C)C(C(C)C)C(=O)N1C` (stereo not given), the Potency entry in [1] was “inactive”.

For `O=C(O)C=Cc1ccc(O)c(O)c1`, the Potency in assay [2] is 13.2 µM (active); in assay [3], 26.4 µM (active); in assay [4] it was 20.9 µM (active); in assay [5], 14.8 µM (active); in [8], 10.5 µM (active); in [10], 16.6 µM (active). Further, the Potency result in assay [6], in assay [7] and in assay [9] was “inactive” throughout.

Take `COc1ccc(-c2nc(N3CCOCC3)c3sc(CN(C)c4ncc(C(=O)NO)cn4)cc3n2)cn1`: the Potency in assay [2] is 0.0042 µM (active); in [11], 0.001 µM (active); in assay [12], 0.001 µM (active); in assay [4], 0.001 µM (active); in assay [1], 0.001 µM (active); in assay [13], 0.001 µM (active). The Potency in [10] is 0.001 µM (active). Further, the Potency result in assay [3], in assay [14] and in assay [15] was “inactive” in each case.

In the case of `COc1cccc([C@@H](C)NCCCc2ccccc2Cl)c1`, the Potency entry in assay [2], in assay [3], in [7] and in [8] was “inactive” throughout.

For the compound `O=C1Nc2ccc(Cl)cc2C(C#CC2CC2)(C(F)(F)F)O1` (stereo not given), the results for the Potency in [14], in assay [9] and in [15] were 20.9 µM (active), 23.5 µM (active) and 20.9 µM (active), respectively.

`N#CC1(c2ccc(NC(=O)c3cccnc3NCc3ccncc3)cc2)CCCC1`: the Potency entry in assay [2], in [11], in assay [3], in [12], in [4] and in assay [1] was “inactive” in each case. In addition, the Potency entry in assay [6], in assay [7], in assay [13], in assay [9] and in assay [10] was “inactive” in each case. For the same compound, the Potency in [14] was 18.7 µM (active).

For `CC=CCC=CCCC(=O)[C@H]1O[C@@H]1C(N)=O`, the Potency in [11] was 20.9 µM (active); in assay [12], 26.4 µM (active); in assay [4], 16.6 µM (active); in assay [13] it was 11.8 µM (active); in assay [14], 18.7 µM (active); in assay [8], 16.6 µM (active). Further, in assay [15], the Potency is 18.7 µM (active).

Take `O=C(O)c1cc(O)c2c(c1)C(=O)c1cccc(O)c1C2=O`: the Potency in assay [3] is 34 µM (active). Also, the Potency result in [12], in assay [7] and in assay [9] was “inactive” throughout.

In the case of `CO[C@H]1C[C@@H]2CC[C@@H](C)[C@@](O)(O2)C(=O)C(=O)N2CCCC[C@@H]2C(=O)O[C@H]([C@H](C)C[C@@H]2CC[C@H](OCCO)[C@H](OC)C2)CC(=O)[C@H](C)C=C(C)[C@@H](O)[C@@H](OC)C(=O)[C@H](C)C[C@H](C)C=CC=CC=C1C`, the Potency entry in assay [6] and in assay [9] was “inactive” in each case. For the same compound, the Potency is 6.62 µM (active) in assay [8], 1.05 µM (active) in [15] and 4.18 µM (active) in [10].

As to `CCOC(CN1C(=O)[C@](CC(=O)Nc2ccc(C)cc2)(NC(=O)Nc2ccc(C)cc2)c2ccccc21)OCC`, the Potency entry in [2] and in [9] was “inactive” throughout. Also, the Potency in [5] is 16.6 µM (active); in assay [10], 26.4 µM (active).

Regarding `CO[C@H]1C[C@@H]2CC[C@@H](C)[C@@](O)(O2)C(=O)C(=O)N2CCCC[C@@H]2C(=O)O[C@H]([C@@H](C)C[C@@H]2CC[C@H](O)[C@H](OC)C2)CC(=O)[C@H](C)C=C(C)[C@@H](O)[C@@H](OC)C(=O)[C@H](C)C[C@H](C)C=CC=CC=C1C`, in [7], the Potency result is “inactive”. Further, the Potency in assay [15] was 18.7 µM (active).

On to `CC(=O)OC1C(C)OC(Oc2c(-c3ccc(O)cc3)oc3cc(O)cc(O)c3c2=O)C(O)C1OC(C)=O` (stereo not given), for which the Potency entry in assay [3], in assay [7] and in [9] was “inactive” in each case. Also, the Potency in assay [14] is 9.35 µM (active).

As to `CCCCCN(C)CCC(O)(P(=O)(O)O)P(=O)(O)O`, the Potency result in assay [2], in assay [12], in assay [7], in assay [13], in assay [14] and in assay [9] was “inactive” in each case. The Potency result in assay [15] and in [10] was “inactive” each time. Also, the viability (% of DMSO) in assay [5] is 78.6% (active).

With `Clc1ccc(COC(Cn2ccnc2)c2ccc(Cl)cc2Cl)cc1` (stereo not given), the Potency in [11] is 23.5 µM (active); in assay [12], 26.4 µM (active); in [1], 20.9 µM (active); in assay [14] it was 20.9 µM (active).

On to `COC(=O)C1=CO[C@@H](O)[C@@H]2C(CO)=CC[C@@H]12`, for which the Potency in assay [11] was 18.7 µM (active); in assay [7], 23.5 µM (active); in assay [8], 11.8 µM (active). For the same compound, the Potency result in [9] was “inactive”.

For `CC(C)OC(=O)C(C)(C)Oc1ccc(C(=O)c2ccc(Cl)cc2)cc1`, the Potency is 10.5 µM (active) in [2] and 16.6 µM (active) in assay [8]. The Potency entry in assay [11], in assay [12], in assay [4] and in assay [1] was “inactive” each time.

As for `Cc1ccc(/C=N/NC(=O)c2ccccc2Oc2ccccc2)o1`, the results for the Potency in assay [7] and in [14] were 23.5 µM (active) and 16.6 µM (active), respectively.
